# Assay results published in the supplement of paper PMC8728848.
# The sample as a whole holds a higher share of the strongest signals than the screen did.
# B1: PitA (Streptococcus oralis), G3F8D8 (protein)
# chain: MNIRFDFKKVQIIARRLVTLLAILFLCAPISLLNADSTTEPQTTLHKTITPISGQDDKYELSLDITSKLGTETQTDPLDVVLVADLSGSMQNQDVQSFDGRTISRIDALKNTLRGTNGRKGLIDTILSNSNNRLSMVGFGGKIDNKKVDQYWDGNKWRLFRPYWPYERMTKYYDGVSPWDDANTILGWSNNARAAKTAVYNMSIAGGNSIGTESGIGTGTNIGAGLTLANQLMGSARSNAKKVVILLSDGFANMVYDANGYTIYNYNNEDPNIETAPQWFWDRLNNNLNSLSYSLAPTLDGFYSIKFRYSNNVDSITSLQYYMRQHNASIPNEIFSANDEDQLRDSFKDITDKILPLGIHHVSIKDVLSKYVQLLPNGSSEFRVVKEKDGSSEILIENQVTFDTKTTSEGLVEVTAKFSPNYSLEDGARYVLKFTVTSSQEALDAIAGDKKLEAGDAEGSDVNKLYSNKGASVTYSYGIGNSQTKTKEYSDNPTFKPSDPLTVPVEVEWQGVTGARTVITADQPSNVELKLVQKNKNGGSDNQDYRKTNVNVSKNVSNETRNFEKVAKGYQYDLIAPDVPAFTKEIKNVGTESKPSFKVIYKQLPSLTIKKVLEAENNLNKEFRIKVKLTSPDSKPLNGTFGEITVVNGEAEIRVEKRKRWEGILSYLPRGTHYKVEEEAASTNGYHVTYENQEGDLNKDETSIVTNHKLPSLSVTKKVTGVFANLLKSFKITINIRDAQNSPLNGTYTATVNNKRTPLQFTNGRASIDLNKDQTIKIYGLPLDSHYTVEEESNSSRGYQVSYENQEGKLDGDKSATVTNNKNSVPETGVDFLSSTLMLGIILPLGGIFFTILLGYLVVHRRK
# B2: SRS6 (Toxoplasma gondii), Q9NH12 (protein)
# chain: MARTGSMQQRRGGFQTTARMLMAVCVSGVLLLSSGPSSANKLTEGQQNQNSGPGAATQEGPTIEGAVAKCVLKTTAAENGSSRAKNTTGLTLSKENLVVSLQCSGEKNAIVPKDQKKVCSAAPNAKVADCKGADTDKQVTLKSLLGTSGDIQWEKTIVSTDNKGEVMTLKIKESELPLFDKAFFVGCEEDKAQTRTSQATECKVNVSVKARPSTVGENNVVTCAYGKDSNPRPLEVEMSADNDTLTIDCGTDGSLKPTKYTEEFCVTDNSQLESCTTKKFSEILPTFLPSWWVSDSQNGSAKLTIPESGFPEEQQQFRLGCVPKKTTQSPQANPSVKTEKEEGAQNTDASTSNCSVIVTVKASNFSSLASSIAPTAAVAGGAAALTGFLVGSF
# Experiments:
# Assay in all cases: glycan array binding signal (z-score within array); higher = stronger binding
# Conditions in all cases: glycan notation: IUPAC condensed, linker removed
# Kdn(a2-3)Gal(b1-4)Glc = molecular target: Kdn(a2-3)Gal(b1-4)Glc
# In short: (§1)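 Negative Z-scores can be read as non-binding. The Z-score is calculated within each array and then averaged across arrays of one protein sequence at different concentrations or buffers and across linkers. Arrays, 3228 in all, were curated from the Consortium for Functional Glycomics database and kept only where the protein sequence was available.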
# [1] = molecular target: Kdn(a2-3)Gal(b1-4)[Fuc(a1-3)]GlcNAc
# In short: as §1
# Man(a1-3)[Man(a1-6)]Man = molecular target: Man(a1-3)[Man(a1-6)]Man
# In short: as §1
# [2] = molecular target: Neu5Ac(a2-3)Gal(b1-3)GlcNAc(b1-3)GalNAc
# In short: as §1
# [3] = molecular target: Neu5Ac(a2-3)Gal(b1-4)[Fuc(a1-3)]GlcNAc(b1-3)Gal(b1-4)[Fuc(a1-3)]GlcNAc(b1-3)Gal(b1-4)[Fuc(a1-3)]GlcNAc
# In short: as §1
# [4] = molecular target: Neu5Ac(a2-3)Gal(b1-4)[Fuc(a1-3)]GlcNAc(b1-3)GalNAc
# In short: as §1
# [5] = molecular target: Neu5Ac(a2-3)Gal6S(b1-4)[Fuc(a1-3)]GlcNAc
# In short: as §1
# Neu5Ac(a2-6)Gal(b1-4)Glc = molecular target: Neu5Ac(a2-6)Gal(b1-4)Glc
# In short: as §1
# [6] = molecular target: Neu5Ac(a2-6)Gal(b1-4)GlcNAc(b1-2)Man(a1-6)[Gal(b1-4)GlcNAc(b1-2)Man(a1-3)]Man(b1-4)GlcNAc(b1-4)GlcNAc
# In short: as §1
# [7] = molecular target: Neu5Ac(a2-6)Gal(b1-4)GlcNAc(b1-2)Man(a1-6)[Man(a1-3)]Man(b1-4)GlcNAc(b1-4)GlcNAc
# In short: as §1
# [8] = molecular target: Neu5Ac(a2-8)Neu5Ac(a2-3)[Gal(b1-3)GalNAc(b1-4)]Gal(b1-4)Glc
# In short: as §1
# [9] = molecular target: Neu5Ac(a2-8)Neu5Ac(a2-8)Neu5Ac(a2-8)Neu5Ac(a2-3)[GalNAc(b1-4)]Gal(b1-4)Glc
# In short: as §1
# [10] = molecular target: Neu5Ac9Ac(a2-3)Gal(b1-3)GlcNAc
# In short: as §1
# [11] = molecular target: Fuc(a1-2)Gal(b1-3)GalNAc(b1-3)Gal
# In short: as §1
# [12] = molecular target: Fuc(a1-2)Gal(b1-4)GlcNAc(b1-2)Man(a1-3)[Fuc(a1-2)Gal(b1-4)GlcNAc(b1-2)Man(a1-6)]Man(b1-4)GlcNAc(b1-4)GlcNAc
# In short: as §1
# [13] = molecular target: Fuc(a1-2)Gal(b1-4)[Fuc(a1-3)]GlcNAc
# In short: as §1
# [14] = molecular target: Fuc(a1-2)[Gal(a1-3)]Gal(b1-4)Glc
# In short: as §1
# [15] = molecular target: Fuc(a1-2)[GalNAc(a1-3)]Gal(b1-4)GlcNAc(b1-3)Gal(b1-4)GlcNAc(b1-3)Gal(b1-4)GlcNAc
# In short: as §1
# Gal(a1-3)Gal = molecular target: Gal(a1-3)Gal
# In short: as §1
# [16] = molecular target: Gal(a1-3)Gal(b1-4)GlcNAc(b1-3)GalNAc
# In short: as §1
# [17] = molecular target: Gal(a1-3)Gal(b1-4)[Fuc(a1-3)]GlcNAc(b1-2)Man(a1-3)[Gal(a1-3)Gal(b1-4)[Fuc(a1-3)]GlcNAc(b1-2)Man(a1-6)]Man(b1-4)GlcNAc(b1-4)GlcNAc
# In short: as §1
# Gal(a1-3)GalNAc = molecular target: Gal(a1-3)GalNAc
# In short: as §1
# Gal(b1-3)Gal(b1-4)GlcNAc = molecular target: Gal(b1-3)Gal(b1-4)GlcNAc
# In short: as §1
# [18] = molecular target: Gal(b1-3)GlcNAc(b1-2)Man(a1-3)[Gal(b1-3)GlcNAc(b1-2)Man(a1-6)]Man(b1-4)GlcNAc(b1-4)[Fuc(a1-6)]GlcNAc
# In short: as §1
# [19] = molecular target: Gal(b1-4)GlcNAc(b1-2)Man(a1-3)[Gal(b1-4)GlcNAc(b1-2)Man(a1-6)]Man(b1-4)GlcNAc(b1-4)GlcNAc
# In short: as §1
# [20] = molecular target: Gal(b1-4)GlcNAc(b1-2)Man(a1-3)[Gal(b1-4)GlcNAc(b1-2)Man(a1-6)]Man(b1-4)GlcNAc(b1-4)[Fuc(a1-6)]GlcNAc
# In short: as §1
# [21] = molecular target: Gal(b1-4)GlcNAc(b1-3)Gal(b1-4)GlcNAc(b1-3)Gal(b1-4)GlcNAc
# In short: as §1
# [22] = molecular target: Gal(b1-4)GlcNAc(b1-3)Gal(b1-4)[Fuc(a1-3)]GlcNAc(b1-3)Gal(b1-4)[Fuc(a1-3)]GlcNAc
# In short: as §1
# [23] = molecular target: Gal(b1-4)GlcNAc(b1-3)[GlcNAc(b1-6)]Gal(b1-4)GlcNAc
# In short: as §1
# Gal6S(b1-4)Glc6S = molecular target: Gal6S(b1-4)Glc6S
# In short: as §1
# GalNAc(a1-3)Gal = molecular target: GalNAc(a1-3)Gal
# In short: as §1
# [24] = molecular target: GlcNAc(a1-4)Gal(b1-4)GalNAc
# In short: as §1
# [25] = molecular target: GlcNAc(a1-4)Gal(b1-4)GlcNAc(b1-3)Gal(b1-4)[Fuc(a1-3)]GlcNAc(b1-3)Gal(b1-4)[Fuc(a1-3)]GlcNAc
# In short: as §1
# [26] = molecular target: GlcNAc(b1-2)Man(a1-3)[GlcNAc(b1-2)Man(a1-6)]Man(b1-4)GlcNAc(b1-4)[Fuc(a1-6)]GlcNAc
# In short: as §1
# [27] = molecular target: Man(a1-3)[Man(a1-6)]Man(a1-6)[Man(a1-2)Man(a1-3)]Man(b1-4)GlcNAc(b1-4)GlcNAc
# In short: as §1
# [28] = molecular target: Neu5Ac(a2-3)Gal(b1-4)GlcNAc(b1-3)Gal(b1-4)GlcNAc
# In short: as §1
# [29] = molecular target: Neu5Ac(a2-3)Gal(b1-4)[Fuc(a1-3)]GlcNAc
# In short: as §1
# [30] = molecular target: Neu5Ac(a2-3)GalNAc(b1-4)GlcNAc
# In short: as §1
# Neu5Ac(a2-6)Gal = molecular target: Neu5Ac(a2-6)Gal
# In short: as §1
# [31] = molecular target: Neu5Gc(a2-3)Gal(b1-4)[Fuc(a1-3)]GlcNAc
# In short: as §1
# [32] = molecular target: Neu5Gc(b2-6)Gal(b1-4)GlcNAc
# In short: as §1
binder,measurement,setting,value
B1,glycan array binding signal (z-score),Kdn(a2-3)Gal(b1-4)Glc,-0.512
same,glycan array binding signal (z-score),[1],1.05
same,glycan array binding signal (z-score),Man(a1-3)[Man(a1-6)]Man,-0.627
same,glycan array binding signal (z-score),[2],-0.148
same,glycan array binding signal (z-score),[3],0.263
same,glycan array binding signal (z-score),[4],3.68
same,glycan array binding signal (z-score),[5],-0.322
same,glycan array binding signal (z-score),Neu5Ac(a2-6)Gal(b1-4)Glc,-0.522
same,glycan array binding signal (z-score),[6],-0.302
same,glycan array binding signal (z-score),[7],0.537
same,glycan array binding signal (z-score),[8],-0.463
same,glycan array binding signal (z-score),[9],0.179
same,glycan array binding signal (z-score),[10],-0.641
B2,glycan array binding signal (z-score),[11],1.86
same,glycan array binding signal (z-score),[12],1.71
same,glycan array binding signal (z-score),[13],0.016
same,glycan array binding signal (z-score),[14],-0.753
same,glycan array binding signal (z-score),[15],-0.105
same,glycan array binding signal (z-score),Gal(a1-3)Gal,0.351
same,glycan array binding signal (z-score),[16],0.006
same,glycan array binding signal (z-score),[17],0.436
same,glycan array binding signal (z-score),Gal(a1-3)GalNAc,-0.288
same,glycan array binding signal (z-score),Gal(b1-3)Gal(b1-4)GlcNAc,-0.549
same,glycan array binding signal (z-score),[18],1.28
same,glycan array binding signal (z-score),[19],-0.558
same,glycan array binding signal (z-score),[20],3.04
same,glycan array binding signal (z-score),[21],2.32
same,glycan array binding signal (z-score),[22],-0.096
same,glycan array binding signal (z-score),[23],0.169
same,glycan array binding signal (z-score),Gal6S(b1-4)Glc6S,4.38
same,glycan array binding signal (z-score),GalNAc(a1-3)Gal,0.054
same,glycan array binding signal (z-score),[24],0.375
same,glycan array binding signal (z-score),[25],0.807
same,glycan array binding signal (z-score),[26],13.7
same,glycan array binding signal (z-score),[27],1.44
same,glycan array binding signal (z-score),[28],2.13
same,glycan array binding signal (z-score),[29],-0.808
same,glycan array binding signal (z-score),[30],-0.177
same,glycan array binding signal (z-score),Neu5Ac(a2-6)Gal,0.288
same,glycan array binding signal (z-score),[31],0.103
same,glycan array binding signal (z-score),[32],0.403
